Source: PubChem (several laboratories)
Anthrax LF inh2: inhibitors of Bacillus anthracis lethal factor protease. P15917. multiplex microsphere protease cleavage assay, LF. inhibition, % at 10 µM. hit rate 0.12% among 360,000; note: plate controls were buffer without enzyme for full effect and enzyme alone for no effect
Target sequence (P15917 whole entry, looked up): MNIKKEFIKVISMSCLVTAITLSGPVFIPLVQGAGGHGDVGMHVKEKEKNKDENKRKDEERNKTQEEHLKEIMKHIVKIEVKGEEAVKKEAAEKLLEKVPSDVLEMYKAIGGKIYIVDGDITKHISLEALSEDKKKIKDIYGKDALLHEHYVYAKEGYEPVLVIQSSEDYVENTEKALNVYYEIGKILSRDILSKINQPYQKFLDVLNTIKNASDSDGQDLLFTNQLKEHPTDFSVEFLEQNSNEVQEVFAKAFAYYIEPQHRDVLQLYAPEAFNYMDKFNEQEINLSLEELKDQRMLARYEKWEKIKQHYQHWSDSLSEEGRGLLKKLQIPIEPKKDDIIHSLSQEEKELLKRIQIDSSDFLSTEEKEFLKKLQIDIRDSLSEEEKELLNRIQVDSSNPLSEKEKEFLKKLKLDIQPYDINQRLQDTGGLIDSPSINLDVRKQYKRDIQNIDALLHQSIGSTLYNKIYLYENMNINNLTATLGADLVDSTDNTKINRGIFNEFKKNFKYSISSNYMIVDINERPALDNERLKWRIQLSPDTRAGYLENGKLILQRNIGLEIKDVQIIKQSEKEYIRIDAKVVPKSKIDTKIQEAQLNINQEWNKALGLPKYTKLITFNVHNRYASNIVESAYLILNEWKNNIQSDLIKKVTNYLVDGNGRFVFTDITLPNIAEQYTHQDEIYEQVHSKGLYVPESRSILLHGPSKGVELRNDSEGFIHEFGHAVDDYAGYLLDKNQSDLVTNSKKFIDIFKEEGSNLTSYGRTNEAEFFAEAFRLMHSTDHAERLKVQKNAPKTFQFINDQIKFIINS
Autofluor counter: flagged as autofluorescent in microsphere protease counterscreen | compound autofluorescence counterscreen, microsphere flow cytometry; active compounds read high | fluorescence intensity (concentration not given with the values) | hit rate 3.1% among 360,000; in the data active = fluorescence intensity above about 16000; inconclusive = no clear call, values can overlap the other calls
BoNT-F LC inh: BoNT F light chain protease inhibition; Multiplex microsphere protease cleavage assay, flow cytometry; inhibition, % at 10 µM; hit rate 0.22% among 360,000; AID 588497; in the data active = inhibition above about 35%, passing the limit was not always enough; inconclusive = no clear call, values can overlap the other calls; note: plate controls were buffer without enzyme for full effect and enzyme alone for no effect
BJeLR lethal: kills HRASV12-expressing BJeLR cells; BJeLR (HRASV12) viability, CellTiter-Glo ATP luminescence, 48 h; inhibition, % (no concentration beside the values); hit rate 0.17% among 300,000; in the data active = inhibition above about 50%; inconclusive = no clear call, values can overlap the other calls
BoNT A protease: blocks Botulinum neurotoxin A light chain protease | multiplex microsphere protease substrate cleavage, flow cytometry | inhibition, % at 10 µM | hit rate 0.17% among 360,000 | AID 588499; note: plate controls were buffer without enzyme for full effect and enzyme alone for no effect
An asterisk follows results filed as active; ? = inconclusive; . = no result shown. An excerpt weighted towards active compounds, which were near 3.5% of everything screened. Cut-off read from the data, not from the text of the source, unless noted: active = inhibition above about 30%; inconclusive = no clear call, values can overlap the other calls; inactive = below that.

SMILES	Anthrax LF inh2	Autofluor counter	BoNT-F LC inh	BJeLR lethal	BoNT A protease
CC[n+]1c(/C=C2\Sc3ccccc3N2C)ccc2cccc(C)c21	-31	4252	-60	35	62*
Cc1ccccc1C(=O)O/N=C(\N)c1cccc([N+](=O)[O-])c1	-3	10299	5	8	0
NC(=O)NCCC1=CCCCC1	-6	10130	-5	-11	-2
COc1cc(CN2CCCC(C)C2)cc([N+](=O)[O-])c1O (stereo not drawn)	0	23731*	-2	-7	0
COc1ccc(CN2CCN(C(=O)CC(C)C)CC2)cc1Br	-4	2992	-9	-4	-2
Fc1ccc(-c2ccnc3nc(-n4cccc4)nn23)cc1	-1	9565	4	0	1
CCOC(=O)C1=C(C)NC(=O)NC1c1ccco1 (stereo not drawn)	0	23226*	2	.	-1
COc1ccc(N2CCN(C3CC(=O)NC3=O)CC2)cc1 (stereo not drawn)	-5	24614*	-10	6	?
COc1ccc(NC(=O)COC(=O)CCc2nc3ccccc3c(=O)[nH]2)c(OC)c1	-3	3850	6	.	0
Cc1cc(-c2ccccc2)nc(N2CCC(C(=O)NC(C)C)CC2)n1	-4	16521*	-5	-1	-2
Cc1cc(C)n(CCO)c(=O)n1	1	20285*	2	5	?
O=C(NCCN1CCC(n2c(=O)[nH]c3ccccc32)CC1)N1c2ccccc2Sc2ccccc21	2	5711	-2	.	0
COc1cc(C(=O)NNC(=O)Nc2ccc([N+](=O)[O-])cc2)cc(OC)c1OC	-1	1912	-6	2	0
CSc1nnc(-c2ccc(S(=O)(=O)N3CCOCC3)cc2)n1CC1CCCO1 (stereo not drawn)	-6	17507*	-11	15	-5
CCOC(=O)CSc1nnc(-c2nnc(SCC(=O)OCC)n2CC)n1CC	5	16806*	14	11	11
COc1ccc(NS(=O)(=O)c2cccc(C(=O)NCC(c3ccc(OC)cc3)N3CCCCC3)c2)cc1 (stereo not drawn)	-3	7419	-10	.	-1
Cc1ccc(NC(=O)Cn2cnc3sc(C(=O)NCc4ccco4)c(C)c3c2=O)cc1Cl	-6	21778*	4	-5	4
COc1ccc(OC)c(NC(=O)CCN2C(=O)c3cccc([N+](=O)[O-])c3C2=O)c1	-12	3388	-11	8	-3
Cc1ccn(CC(=O)O)c(=O)c1	-3	22082*	-1	-3	?
O=C(O)CN1C(=O)/C(=C\c2cc([N+](=O)[O-])ccc2OCc2ccccc2Cl)SC1=S	32*	3527	20	8	3
COc1ccc(S(=O)(=O)NCc2cccnc2)cc1OC	-1	3965	-6	-3	2
COc1ccc(CC(=O)c2c(O)cc(O)cc2O)cc1OC	-2	22635*	-17	10	?
CC(C)(C)NS(=O)(=O)c1ccc(NS(C)(=O)=O)cc1	-1	16636*	-3	4	?
O=C(c1ccc(Br)s1)N1CCN(C/C=C/c2ccccc2)CC1	-1	22315*	-8	7	-4
COc1ccccc1NC(=O)C1CCN(S(=O)(=O)c2ccc3c(c2)NC(=O)CO3)CC1	-2	6023	-1	-2	-1
SMILES	Anthrax LF inh2	Autofluor counter	BoNT-F LC inh	BJeLR lethal	BoNT A protease
CCOC(=O)c1sc(=S)n(-c2ccc(C)cc2)c1N	-2	4173	-18	-7	-4
CCCSc1nc(C)c(C(C)=O)cc1C#N	-6	2073	-11	-7	-1
CCn1nc(C(=O)OCC(=O)c2c[nH]c3ccccc23)c2ccccc2c1=O	38*	10209	-18	-17	45*
Cc1ccc(S(=O)(=O)C2(C(=O)N3CCCCCC3)CC2)cc1	-4	16721*	-4	2	?
CCOc1ccc(-c2nc(C#N)c(N3CCN(CC)CC3)o2)cc1	-2	19650*	0	2	?
Cc1ccc(CNC(=O)C2CCC(=O)N(C3CCCC3)C2)c(F)c1F (stereo not drawn)	-1	5525	-4	-1	-1
COc1ccc(NC(=O)C2CCCN(S(=O)(=O)c3ccc(Cl)cc3)C2)cc1OC (stereo not drawn)	-2	5587	3	5	0
Clc1ccc(-c2noc(COc3ccccc3)n2)cc1	-3	22341*	1	3	2
Cn1c(=O)oc2cc(S(=O)(=O)NCCC(=O)NCCc3ccccc3)ccc21	-2	20294*	0	8	-1
CC1(C(=O)Nc2ccccc2F)CCN1C(=O)Cc1cc(F)ccc1F (stereo not drawn)	-5	2719	-5	.	0
O=C(CSc1nc2ccccc2o1)Nc1nc(-c2ccccc2)cs1	-1	2408	-9	-13	1
COc1cccc(NC(=O)NCCCCc2ccccc2)c1	-3	?	10	7	0
COc1ccc(-c2cc(=O)n(-c3nc4ccccc4[nH]3)[nH]2)cc1	10	23993*	2	4	?
